Measured values taken from PubChem BioAssay.
Calls of active or inactive are those of the source.

Legend:
[1] = test system: Plasmodium falciparum Sir2 (PF13_0152, Sir2A); assay: pfSir2 binders on small-molecule microarrays, primary screen, biochemical, small-molecule microarray, 635 nm fluorescence (AID 1098); conditions: small-molecule microarray binding, fluorescence 635 nm; higher = more signal;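 also: score merges spot fluorescence intensity with its signal-to-noise ratio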
[2] = small-molecule microarray binders of probe aDKK1, primary screen, biochemical, biotinylated probe, 635/667 nm fluorescence (AID 1099); conditions: higher = more signal;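 also: score merges 667nm spot fluorescence with signal to noise across triplicate slides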
[3] = small-molecule microarray binders of probe aCHRDL2, primary screen, biochemical, biotinylated probe, 635/667 nm fluorescence (AID 1100); conditions: higher = more signal
[4] = splicing luciferase reporter signal modulators, primary screen, spliceosome inhibition project, cell-based, HEK293, splice +/- reporter (AID 1101); conditions: luminescence, 24 h, higher = more signal, called active from +8 up or from −8 down;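 also: HEK293 cells carrying a splicing-competent luciferase reporter gene; test concentration not given here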
[5] = target: Fibroblast growth factor 10 (Homo sapiens) (UniProt O15520); assay: FGF10 binders on small-molecule microarrays, primary screen, biochemical, small-molecule microarray, 635 nm fluorescence (AID 1102); conditions: FGF10 binding, fluorescence 635 nm, higher = more signal
Sequence of Fibroblast growth factor 10 (Homo sapiens) (O15520 whole entry, looked up): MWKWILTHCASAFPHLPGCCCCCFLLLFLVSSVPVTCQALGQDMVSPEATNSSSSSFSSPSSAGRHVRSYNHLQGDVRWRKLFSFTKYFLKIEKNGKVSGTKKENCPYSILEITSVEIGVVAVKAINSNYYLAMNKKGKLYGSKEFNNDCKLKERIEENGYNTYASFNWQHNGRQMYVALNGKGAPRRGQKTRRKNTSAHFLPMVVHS

[6] = test system: glycogen synthase kinase-3 (GSK3A per assay name; protocol says GSK3B); assay: GSK3 binders on small-molecule microarrays, primary screen, biochemical, small-molecule microarray, 635 nm fluorescence, GSK3A (AID 1103); conditions: small-molecule microarray binding, fluorescence 635 nm; higher = more signal; also: the record names both GSK3A and GSK3B
[7] = target: Epidermal growth factor receptor (Homo sapiens) (UniProt P00533); assay: EGFR binders on small-molecule microarrays, primary screen, biochemical, small-molecule microarray, 635 nm fluorescence (AID 1104); conditions: EGFR binding, higher = more signal;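 also: score merges 667 nm emission intensity with spot signal to noise over triplicate slides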
Sequence of Epidermal growth factor receptor (Homo sapiens) (P00533 whole entry, looked up): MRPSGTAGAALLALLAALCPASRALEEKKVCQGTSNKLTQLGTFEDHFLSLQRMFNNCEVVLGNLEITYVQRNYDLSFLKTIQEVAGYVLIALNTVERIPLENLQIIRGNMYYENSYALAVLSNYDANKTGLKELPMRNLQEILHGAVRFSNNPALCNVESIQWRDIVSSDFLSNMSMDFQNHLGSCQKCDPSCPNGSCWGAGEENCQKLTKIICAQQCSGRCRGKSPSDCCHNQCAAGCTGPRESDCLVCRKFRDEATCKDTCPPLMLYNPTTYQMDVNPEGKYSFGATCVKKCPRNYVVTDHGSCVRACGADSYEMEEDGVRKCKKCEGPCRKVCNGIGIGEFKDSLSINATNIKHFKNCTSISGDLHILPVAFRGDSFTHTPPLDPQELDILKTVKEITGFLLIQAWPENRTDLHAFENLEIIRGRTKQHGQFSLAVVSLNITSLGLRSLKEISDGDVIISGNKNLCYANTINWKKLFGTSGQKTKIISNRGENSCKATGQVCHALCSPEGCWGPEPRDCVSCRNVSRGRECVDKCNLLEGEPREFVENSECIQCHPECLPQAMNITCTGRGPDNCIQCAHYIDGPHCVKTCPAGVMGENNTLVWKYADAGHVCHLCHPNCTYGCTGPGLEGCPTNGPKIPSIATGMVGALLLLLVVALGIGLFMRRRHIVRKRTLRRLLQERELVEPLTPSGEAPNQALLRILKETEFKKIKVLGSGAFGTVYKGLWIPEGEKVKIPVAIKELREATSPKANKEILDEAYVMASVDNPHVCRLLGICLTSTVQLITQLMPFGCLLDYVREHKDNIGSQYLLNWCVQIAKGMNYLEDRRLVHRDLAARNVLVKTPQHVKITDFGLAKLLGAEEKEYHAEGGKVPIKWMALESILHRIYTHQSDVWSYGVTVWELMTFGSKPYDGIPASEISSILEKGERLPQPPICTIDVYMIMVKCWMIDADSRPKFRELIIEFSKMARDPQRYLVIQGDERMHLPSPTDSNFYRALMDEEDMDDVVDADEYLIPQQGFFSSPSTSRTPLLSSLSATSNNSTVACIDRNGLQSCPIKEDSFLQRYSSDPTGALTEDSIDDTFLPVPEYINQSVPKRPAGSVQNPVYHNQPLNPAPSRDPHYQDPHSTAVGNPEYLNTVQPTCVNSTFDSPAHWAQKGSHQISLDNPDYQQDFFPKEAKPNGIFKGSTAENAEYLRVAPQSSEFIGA

[8] = target: Follistatin-related protein 3 (Homo sapiens) (UniProt O95633); assay: FSTL3 binders on small-molecule microarrays, primary screen, biochemical, small-molecule microarray, 635 nm fluorescence (AID 1105); conditions: FSTL3 binding, higher = more signal;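 also: score merges emission near 667 nm and signal to noise per printed spot across three slides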
Sequence of Follistatin-related protein 3 (Homo sapiens) (O95633 whole entry, looked up): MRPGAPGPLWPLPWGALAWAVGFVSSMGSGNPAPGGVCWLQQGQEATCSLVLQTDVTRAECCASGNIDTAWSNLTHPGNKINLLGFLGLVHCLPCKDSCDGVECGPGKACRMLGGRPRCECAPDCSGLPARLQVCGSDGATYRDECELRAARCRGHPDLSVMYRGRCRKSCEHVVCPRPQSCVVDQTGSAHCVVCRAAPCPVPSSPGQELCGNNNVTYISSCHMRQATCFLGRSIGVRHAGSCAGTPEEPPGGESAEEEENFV

[9] = target: Dickkopf-related protein 1 (Homo sapiens) (UniProt O94907); assay: DKK1 binders on small-molecule microarrays, primary screen, biochemical, small-molecule microarray, 635 nm fluorescence scan (AID 1106); conditions: DKK1 binding, higher = more signal;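 also: score merges emission near 667 nm with signal to noise over three replicate slides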
Sequence of Dickkopf-related protein 1 (Homo sapiens) (O94907 whole entry, looked up): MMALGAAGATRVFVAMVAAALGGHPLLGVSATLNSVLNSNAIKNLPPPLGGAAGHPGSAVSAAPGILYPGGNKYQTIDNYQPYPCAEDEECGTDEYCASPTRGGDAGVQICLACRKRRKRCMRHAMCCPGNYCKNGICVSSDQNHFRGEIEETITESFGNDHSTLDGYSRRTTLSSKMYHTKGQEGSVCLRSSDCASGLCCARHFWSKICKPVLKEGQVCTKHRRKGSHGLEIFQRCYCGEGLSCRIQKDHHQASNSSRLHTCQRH

[10] = test system: Inhibin beta A chain (activin A); assay: INHBA (activin A) binders on microarrays, primary screen, biochemical, small-molecule microarray, 635 nm fluorescence scan (AID 1107); conditions: small-molecule microarray binding, higher = more signal;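 also: mouse activin A protein probed at 4.33 µg/mL on printed slides; score merges bound-protein fluorescence near 667 nm with spot signal-to-noise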
[11] = test system: Human papillomavirus type 1a protein E7 (residues 44-93); assay: HPV1a E7 fragment binders on microarrays, primary screen, biochemical, small-molecule microarray, residues 44-93, 635 nm fluorescence (AID 1108); conditions: small-molecule microarray binding, fluorescence 635 nm; higher = more signal;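 also: E7 fragment applied at 1 µg/mL in TBST for 1 h at 4 C; score combines spot fluorescence with its signal to noise ratio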
[12] = modulators of HCV replicon luciferase signal, primary screen, HCV replication inhibitor project, Huh7 cells, luciferase reporter (AID 1109); conditions: 48 h, higher = more signal;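 also: huh7 hepatoma cells harbouring a luciferase neomycin HCV replicon reporter; luciferase luminescence as measure of HCV replicon replication; test concentration not given here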
[13] = target: Left-right determination factor 2 (Homo sapiens) (UniProt O00292); assay: LEFTY2 binders on small-molecule microarrays, primary screen, biochemical, small-molecule microarray, 635 nm fluorescence scan (AID 1110); conditions: LEFTY2 binding, higher = more signal
Sequence of Left-right determination factor 2 (Homo sapiens) (O00292 whole entry, looked up): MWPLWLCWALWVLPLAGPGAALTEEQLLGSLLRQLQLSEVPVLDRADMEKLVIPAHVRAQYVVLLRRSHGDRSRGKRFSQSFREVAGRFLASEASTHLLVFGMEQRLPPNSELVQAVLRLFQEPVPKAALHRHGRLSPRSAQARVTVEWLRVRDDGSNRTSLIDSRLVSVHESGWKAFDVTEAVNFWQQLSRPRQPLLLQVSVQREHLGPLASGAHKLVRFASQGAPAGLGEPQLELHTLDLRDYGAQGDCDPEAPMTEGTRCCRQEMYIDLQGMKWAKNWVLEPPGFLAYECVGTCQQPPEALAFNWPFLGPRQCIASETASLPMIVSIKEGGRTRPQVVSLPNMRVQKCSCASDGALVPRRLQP

[14] = target: Calmodulin-1 (Homo sapiens) (UniProt P0DP23); assay: CALM1 binders on microarrays, EGTA buffer, profiling panel, biochemical, small-molecule microarray, Cy5-labelled CALM1 (AID 1111); conditions: Cy5-CALM1 binding fluorescence, higher = more signal;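 also: labelled calmodulin applied in Tris saline Tween buffer holding calcium plus EGTA and DTT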
[15] = target: Calmodulin-1 (Homo sapiens) (UniProt P0DP23); assay: calcium-bound CALM1 binders on microarrays, profiling panel, artefact control for SMM control-protein annotation, biochemical, small-molecule microarray, Cy5-labelled CALM1, plus calcium (AID 1112); conditions: Cy5-CALM1 binding fluorescence, higher = more signal;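 also: score merges spot fluorescence with signal to noise from triplicate slides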
[16] = small-molecule microarray binders of probe aWnt5a, primary screen, biochemical, biotinylated probe, 635/667 nm fluorescence (AID 1113); conditions: higher = more signal;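 also: score merges 667 nm fluorescence intensity with signal-to-noise per printed feature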
[17] = small-molecule microarray binders of probe aShh, primary screen, biochemical, biotinylated probe, 635/667 nm fluorescence (AID 1114); conditions: higher = more signal;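 also: probe is biotin-labelled aShh protein from a stem cell growth factor screen; measures binding of labelled protein to compounds printed on the slide; score merges feature fluorescence at 667 nm with signal-to-noise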
[18] = small-molecule microarray binders of probe aNog, primary screen, biochemical, biotinylated probe, 635/667 nm fluorescence (AID 1115); conditions: higher = more signal;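 also: probe is biotinylated aNog protein used at 0.15 µg/mL for 1 h at 4 C; z-score combines 667 nm fluorescence of each spot with its signal to noise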
[19] = target: Torsin-1A-interacting protein 1 (Homo sapiens) (UniProt Q5JTV8); assay: LAP1 binders from COS7 cell lysate, primary screen, small-molecule microarray, 635/667 nm fluorescence (AID 1116); conditions: COS7-hLAP1 lysate binding, 635 nm fluorescence, higher = more signal
Sequence of Torsin-1A-interacting protein 1 (Homo sapiens) (Q5JTV8 whole entry, looked up): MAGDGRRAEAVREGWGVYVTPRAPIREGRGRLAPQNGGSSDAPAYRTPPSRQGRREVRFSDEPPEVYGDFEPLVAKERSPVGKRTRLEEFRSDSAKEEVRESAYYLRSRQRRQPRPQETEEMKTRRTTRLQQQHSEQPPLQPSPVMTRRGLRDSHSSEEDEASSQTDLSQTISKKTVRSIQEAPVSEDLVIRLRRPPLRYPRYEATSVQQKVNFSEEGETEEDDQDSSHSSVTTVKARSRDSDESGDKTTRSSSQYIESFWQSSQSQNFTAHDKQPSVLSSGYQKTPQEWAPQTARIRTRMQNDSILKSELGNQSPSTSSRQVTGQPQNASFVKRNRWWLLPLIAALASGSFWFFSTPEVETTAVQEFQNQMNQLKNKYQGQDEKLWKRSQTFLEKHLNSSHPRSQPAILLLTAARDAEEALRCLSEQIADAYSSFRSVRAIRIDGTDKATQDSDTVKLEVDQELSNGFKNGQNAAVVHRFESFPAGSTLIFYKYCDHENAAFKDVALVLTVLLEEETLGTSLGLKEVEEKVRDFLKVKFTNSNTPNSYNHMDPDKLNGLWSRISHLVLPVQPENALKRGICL

[20] = target: Alpha-bungarotoxin (Bungarus multicinctus) (UniProt P60615); assay: alpha-bungarotoxin binders on microarray, profiling panel, artefact control for SMM control protein annotation, biochemical, small-molecule microarray, Alexa647 label, 635/667 nm fluorescence (AID 1117); conditions: alpha-BTX-A647 binding fluorescence, higher = more signal
Sequence of Alpha-bungarotoxin (Bungarus multicinctus) (P60615 whole entry, looked up): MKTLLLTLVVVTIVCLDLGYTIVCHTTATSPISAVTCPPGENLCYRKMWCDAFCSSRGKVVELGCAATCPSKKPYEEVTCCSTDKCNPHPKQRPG

SMILES	composite z-score [1]	composite z-score [2]	composite z-score [3]	z-score [4]	composite z-score [5]	composite z-score [6]	composite z-score [7]	composite z-score [8]	composite z-score [9]	composite z-score [10]	composite z-score [11]	z-score [12]	composite z-score [13]	composite z-score [14]	composite z-score [15]	composite z-score [16]	composite z-score [17]	composite z-score [18]	composite z-score [19]	composite z-score [20]
CN1C(=O)C2C=CC(C(O)Cc3ccccc3)N(Nc3ccccc3)C2C1=O (stereo not given)	0.36	0.645	0.898	-0.00929 (inactive)	0.235	-0.442	-0.389	-0.0978	-0.549	0.437	0.343	-0.12	-0.244	1.08	0.85	-0.0738	-0.153	0.338	0.439	0.428
NCCCCCNC(=O)[C@@H]1C[C@@H]2C(=O)NCC(=O)N2[C@@H]1c1ccc(O)cc1	1.15	-0.0246	-0.128	-0.0882 (inactive)	1.49	1.32	-0.318	1.22	1.63	0.294	1.37	0.358	1.3	0.957	0.281	-0.008	-0.138	-0.036	0.855	1.15
O=C1NCC(=O)N2[C@@H]1C[C@@H](C(=O)O)[C@H]2c1cccc(OCCO)c1	2.28	3.06	1.73	0.45 (inactive)	1.38	1.38	1.96	1.66	2.56	1.74	1.57	0.19	1.68	2.17	1.1	1.38	3.13	3.62	4.92	2.04
COCCOC(=O)N1C(=O)[C@@]2(c3cc(C#CCNC(N)=O)ccc31)[C@H](C(=O)NC[C@H](O)c1ccccc1)[C@H]1C(=O)O[C@H](c3ccccc3)[C@H](c3ccccc3)N1[C@@H]2c1ccccc1OCCO	1.5	-0.547	0.218	-0.0247 (inactive)	1.04	0.628	0.366	1.01	0.711	1.05	1.35	-0.807	0.0826	1.96	0.0588	0.207	-0.0375	1.32	0.667	1.43
COc1ccc(NN2C(C(O)c3ccc([N+](=O)[O-])cc3)C=CC3C(=O)N(C4CCCCC4)C(=O)C32)cc1 (stereo not given)	0.562	0.627	0.879	0.393 (inactive)	0.355	0.909	-0.188	0.73	-0.281	0.921	1.35	0.376	-0.0693	1.04	0.212	-0.0758	0.368	0.797	0.55	0.799
COC(=O)[C@@]1(Cc2ccc(F)cc2)[C@H]2c3cc(C(=O)N(C)C)n(CC4CC4)c3C[C@H]2CN1C(=O)c1ccccc1	-0.0199	2.38	1.41	-1.59 (inactive)	1.4	1.31	0.463	1.18	-0.637	0.14	1.45	-1.14	0.0265	2.21	1.39	1.05	1.38	0.816	0.156	1.69
CC[C@@H]1C=C(C(=O)O)[C@H](c2ccco2)N1S(=O)(=O)c1ccc(C)cc1	1.37	-0.0292	0.333	0.447 (inactive)	0.0314	0.175	-0.832	0.291	0.128	1.23	-0.11	-1.22	-0.0532	-0.256	-0.841	-0.0529	-0.0146	0.0051	0.018	0.396
NC(=O)[C@@H]1[C@H]2C(=O)O[C@H](c3ccccc3)[C@H](c3ccccc3)N2[C@H](c2ccc(O)cc2)[C@@]12C(=O)Nc1ccc(C#CC3(O)CCCCCC3)cc12	0.61	-0.127	0.523	0.0171 (inactive)	-0.177	-1.05	-0.497	-0.846	-0.193	-0.257	0.124	-0.293	-0.0941	-0.363	0.555	-0.202	0.0684	0.179	1.59	-0.115
CC(C)N1C(=O)c2ccccc2[C@](C)(C(=O)NCc2ccccc2)[C@@H]1c1ccc(CO)cc1	0.758	0.234	0.849	0.0799 (inactive)	-0.44	-0.329	-0.587	-0.615	-1.16	0.288	-0.375	0.0554	-1	-0.742	-0.514	-0.0735	-0.19	-0.141	1.13	-0.491
COCCCN1C(=O)[C@@]2(Cc3ccccc31)c1ccccc1C(=O)N(Cc1ccccc1C(F)(F)F)[C@H]2c1ccc(CO)cc1	1.13	-0.106	-0.563	0.498 (inactive)	0.94	0.561	0.12	0.919	0.756	0.915	0.898	-0.311	0.33	-0.47	-0.206	0.439	-0.243	1.79	0.094	0.33
O=C1c2ccccc2[C@](Cc2ccccc2I)(C(=O)NC2CC2)[C@H](c2ccc(CO)cc2)N1C1CCCCC1	1.19	-0.809	-0.589	-0.578 (inactive)	0.724	1.33	0.543	1.05	0.529	0.435	1.46	-1.62	0.272	0.675	0.0028	-0.176	-0.421	-0.0067	0.547	1.38
CC(C)OC(=O)C=C1C[C@@H](c2ccccc2C(F)(F)F)O[C@@H](c2ccccc2C(F)(F)F)O1	0.192	-0.0017	0.0563	-0.723 (inactive)	0.417	0.163	0.337	0.332	0.25	0.266	0.706	-0.384	0.351	-0.21	-0.624	-0.13	-0.2	0.0234	-0.281	0.497
[N-]=[N+]=Nc1ccccc1C[C@]1(C(=O)NCC(O)CO)N=C(c2ccc(OCCCO)cc2)O[C@H]1c1ccccc1N=[N+]=[N-] (stereo not given in full)	0.535	0.963	0.704	-1.19 (inactive)	-0.255	-0.517	-0.363	-0.736	-1.12	1.01	0.577	-1.74	-0.588	0.771	0.839	-0.0285	0.232	-0.0592	0.407	0.15
CC(C)(C)OC(=O)CC[C@]1(C(=O)O)N=C(c2ccc(OCCCO)cc2)O[C@H]1c1ccccc1N=[N+]=[N-]	1.34	1.75	1.11	0.115 (inactive)	0.443	0.581	-0.143	0.4	0.0608	0.977	0.148	2.27	0.101	1.84	0.465	0.38	0.699	2.34	1.41	1.42
CCCC#C[Si](O[C@H](CC)c1cn([C@H](CO)Cc2ccccc2)nn1)(C(C)C)C(C)C	0.947	0.111	-0.467	-0.118 (inactive)	0.955	0.379	0.371	1.15	0.82	-0.253	1.08	-0.256	0.728	0.486	-0.0381	0.0597	-0.0866	0.26	0.761	0.701
C[N+](C)(C)CCCCNC(=O)[C@H]1C[C@H]2C(=O)N[C@@H](Cc3ccccc3)C(=O)N2[C@H]1c1ccc(O)cc1	0.137	-0.0123	-0.0505	0.0946 (inactive)	0.612	0.0215	0.231	0.953	1.22	0.859	-0.0021	-0.72	0.686	-0.494	0.565	-0.0944	0.442	0.0209	0.427	1.56
